Source: PubChem BioAssay (several laboratories)
ANO1 activ: mouse TMEM16A channel activation, primary screen; Q8BHY3; HEK293 TMEM16A/YFP-H148Q/I152L, iodide quench fluorescence; active compounds read low; B-score at 10 µM; 340,000 tested, 0.3% active; AID 623877;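 active means fluorescence-ratio B-score plate-corrected deviation score at least 3 library SD below zero, with starting fluorescence score within 5 deviations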;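 further: channel opened by trigger with iodide after compound preincubation; score built on the fluorescence ratio of max minus min over baseline; more negative score means more quench and so TMEM16A activation or potentiation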
Target sequence (Q8BHY3 whole entry, looked up): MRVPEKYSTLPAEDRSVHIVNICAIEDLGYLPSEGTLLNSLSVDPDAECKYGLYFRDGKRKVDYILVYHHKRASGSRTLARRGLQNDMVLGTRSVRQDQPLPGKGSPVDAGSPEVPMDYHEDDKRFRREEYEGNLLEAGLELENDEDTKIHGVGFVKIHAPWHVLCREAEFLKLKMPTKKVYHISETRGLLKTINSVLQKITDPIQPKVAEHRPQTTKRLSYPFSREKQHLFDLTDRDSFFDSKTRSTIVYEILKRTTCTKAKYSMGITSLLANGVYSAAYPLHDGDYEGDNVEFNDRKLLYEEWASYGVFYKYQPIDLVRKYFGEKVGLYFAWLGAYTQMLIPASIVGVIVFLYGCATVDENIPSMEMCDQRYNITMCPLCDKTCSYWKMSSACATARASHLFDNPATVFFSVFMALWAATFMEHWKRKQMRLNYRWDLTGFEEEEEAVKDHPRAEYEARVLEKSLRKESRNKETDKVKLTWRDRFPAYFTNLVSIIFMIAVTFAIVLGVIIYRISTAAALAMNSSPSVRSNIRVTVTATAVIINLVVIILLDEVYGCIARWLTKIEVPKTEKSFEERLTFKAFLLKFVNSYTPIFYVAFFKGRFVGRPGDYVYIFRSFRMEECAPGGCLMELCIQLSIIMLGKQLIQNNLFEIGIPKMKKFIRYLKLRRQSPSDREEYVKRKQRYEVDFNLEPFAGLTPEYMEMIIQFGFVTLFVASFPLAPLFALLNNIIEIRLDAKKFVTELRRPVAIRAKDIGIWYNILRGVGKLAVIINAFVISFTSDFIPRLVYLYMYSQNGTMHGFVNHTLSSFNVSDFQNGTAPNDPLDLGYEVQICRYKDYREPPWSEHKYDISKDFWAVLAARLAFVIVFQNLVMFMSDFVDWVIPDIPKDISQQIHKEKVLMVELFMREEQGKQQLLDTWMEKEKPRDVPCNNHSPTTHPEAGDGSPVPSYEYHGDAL
PKA-R1A act: activates the PKA-R1A holoenzyme complex; PKA-R1A dissociation, Cy5-IP20 fluorescence polarization; scaled: DMSO 0%, 113 µM cGMP 100%; P00514+P68181; activation, % at 11.4 µM; AID 504707; 340,000 tested, 0.083% active;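 active means percent activation above the mean of all tested compounds plus 3 SD, cut at about 19% in these data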;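 further: higher means more PKAc released from R1A so a rise in polarization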
PKA-R2B act: activates the human PKA-R2B holoenzyme complex; P22694+P31323; PKA-R2B holoenzyme dissociation, Cy5-IP20 fluorescence polarization; R2B truncated from residue 108, S112A mutant; 0% DMSO only, 100% 113 µM cGMP; activation, % at 11.4 µM; 340,000 tested, 0.079% active;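 active means activation above a cutoff set at the mean over all compounds plus 3 SD, cut at about 18% in these data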;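 further: higher means more holoenzyme dissociation and a rise in polarization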
ANO1 block: inhibitors of mouse TMEM16A calcium-activated chloride channel; Q8BHY3; HEK293 TMEM16A/YFP iodide influx fluorescence, ionomycin; normalized B-score (activity score, 25-100; higher = stronger inhibition) at 10 µM; 310,000 tested, 1.2% active; AID 588511;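 active means ratio plate-corrected score three or more library SD toward inhibition, starting fluorescence score within five deviations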;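 further: score derived from kinetic fluorescence span divided by baseline fluorescence per well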
CHT allo act: allosterically activates the human high affinity choline transporter; B-score at 10 µM; CHT-expressing cells, membrane potential dye, choline EC20; active compounds read high; LV-AA mutant CHT in HEK293 cells; 310,000 tested, 0.49% active; AID 488977;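 active means initial fluorescence not abnormally high and integrated response B-score, plate-corrected, over 3 SD above library mean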
CHT block: inhibitors of human choline transporter CHT. Q9GZV3. CHT-expressing cells, membrane potential dye, choline response; active compounds read low. B-score at 10 µM. 310,000 tested, 0.86% active;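 active means B-score over 3 SD under the library average, and starting fluorescence ratio not unusually high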;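 further: choline stimulus applied at its EC90 after an EC20 pre-addition; B-score computed on integrated fluorescence ratio after choline addition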
* marks the source's active call; other numbers are inactive results; i = inactive; x = no result shown. In the library only some 2.5% were active in any assay of this set; here they are far more common.

SMILES | ANO1 activ | PKA-R1A act | PKA-R2B act | ANO1 block | CHT allo act | CHT block
FC(F)(F)c1cc(CCN2CCNC[C@H]2Cc2cccc3ccccc23)cc(C(F)(F)F)c1 | -9.69* | 4.7 | -7.2 | i | i | i
CC(NC(=O)CN1CCN(C(=O)c2cccs2)CC1)c1ccc(F)cc1F (centres undefined) | i | 0.9 | 1.9 | x | x | x
CC(=O)c1cn(CC(=O)Nc2ccccc2Cl)c2ccccc12 | i | -2.0 | -1.0 | i | i | i
CCN1C(=O)/C(=C\N(C)C)c2ccccc21 | i | 0.2 | -12.6 | i | i | i
Cc1ccc(S(=O)(=O)NCCC(=O)NNC(=O)c2ccccc2O)cc1C | i | -0.9 | -6.1 | i | i | i
O=S(=O)(Nc1ccc2c(c1)OCCO2)c1ccc2oc3ccccc3c2c1 | i | -1.7 | -10.0 | 25* | i | i
CCOc1ccc(-n2ccc(=O)c(C(=O)Nc3ccc(S(=O)(=O)Nc4nccs4)cc3)n2)cc1 | -22.7* | -8.6 | 4.5 | i | i | i
COc1ccc(CNC(=S)N/N=C(/C)c2ccccc2)cc1 | i | x | x | 25* | i | i
O=C(c1ccc(Br)cc1)c1cc2ccc(O)cc2oc1=O | i | -5.3 | 2.7 | 25* | i | i
Cc1cccc(-c2nc3c(s2)CCc2onc(-c4ccc(Br)cc4)c2-3)c1 | i | -6.2 | -2.7 | i | i | i
COc1ccc(/C=C2\SC(=O)N(CC(=O)NNC(=O)c3ccccc3O)C2=O)cc1OC | i | -3.4 | 6.7 | i | i | i
Oc1cccc2c(NC(=S)Nc3ccc(SC(F)F)cc3)cccc12 | i | -7.6 | 0.1 | 100* | i | i
COc1cc(SC#N)ccc1N=Cc1c(C)[nH]n(-c2ccc(C)c(C)c2)c1=O | -12.5* | -4.6 | 3.9 | i | i | i
CSc1ccc(CN(C)C(=O)c2cccc(S(=O)(=O)NCc3ccccc3)c2)cc1 | i | 0.5 | 1.6 | 100* | i | i
COc1cc(/C=C2\C(=N)N3N=C(S(=O)(=O)CC(C)C)SC3=NC2=O)ccc1OC(=O)c1ccco1 | x | x | x | i | i | -5.43*
Cc1cc(OCC(=O)Nc2nccs2)c2c(C)cc(=O)oc2c1 | i | 3.6 | -10.5 | i | i | i
N#Cc1c(NC(=O)CCN2C(=O)c3ccccc3C2=O)oc(-c2ccccc2)c1-c1ccccc1 | i | -4.8 | -0.8 | i | i | -5.92*
CC(C)c1ccc(-c2csc3ncnc(N4CCN(C)CC4)c23)cc1 | i | 10.9 | -0.7 | i | i | -10.6*
O=C(Nc1cccc(C(F)(F)F)c1)c1csc(-c2ccncc2)n1 | i | 5.8 | -1.5 | i | i | i
Cc1occc1C(=O)N1CCCC(N2CCN(c3cccc(Cl)c3)CC2)C1 (centres undefined) | i | -2.2 | -5.8 | i | i | i
O=C(Nc1cc(S(=O)(=O)N2CCCCC2)ccc1Cl)c1ccccc1NS(=O)(=O)c1ccc(F)cc1 | i | -6.1 | -10.9 | 25* | i | i
COc1ccccc1C1CCN(c2cc(O)ccc2[N+](=O)[O-])CC1 | i | 1.4 | 3.2 | 100* | i | i
CCOC(=O)C(Sc1n[nH]c(N)n1)c1ccccc1 (centres undefined) | i | -7.8 | -4.5 | 25* | i | i
CCCCN(CCCC)S(=O)(=O)c1ccc(NC(=O)c2cccs2)cc1 | i | -14.9 | -5.4 | 100* | i | i
CC[n+]1c(C)sc2sc3ccccc3c21 | x | x | x | i | 12.9* | i
O=[N+]([O-])c1cc(C(F)(F)F)cc([N+](=O)[O-])c1NCCNC(=S)Nc1ccc(Cl)c(Cl)c1 | i | -7.2 | -15.6 | 100* | i | i
CSc1ccc(CN(C)C(=O)c2cc(S(=O)(=O)NCc3ccccc3)ccc2C)cc1 | i | 7.4 | -3.1 | i | i | i
C=CCOC(=O)C1=C(C)NC(SCC(N)=O)=C(C#N)C1c1ccc(C)cc1 (centres undefined) | i | -7.7 | 8.5 | i | i | i
